Consider 52 compounds from ChEMBL document CHEMBL3988442, “University of Dundee, Small-Polar-MMV Screening Library” (2021).

Among all 48,000 compounds or so, about 13,000 (27%) showed an effect of 50% or more. The list shows a part of the results.

For the experiment, the system named is Wolbachia pipientis. Description: Anti-Wolbachia Cell-Based Screen. It counts as functional. More on the design: scale not given: in the data most compounds retested in dose-response had high values. Particulars: 5 µM.
Turning to `O=C(c1ccc[nH]1)N1CCCC2(CCN(c3ccsc3)C2=O)C1` (configuration not stated), the “Percent Effect” value was -3.1%.

`CN1CCN(C[C@@H]2OC[C@H]3CN(CCc4ccccc4)CC[C@H]32)CC1.O=C(O)C(F)(F)F.O=C(O)C(F)(F)F.O=C(O)C(F)(F)F`: the “Percent Effect” value was found to be 108.2%.

As for `CCc1nnc(CN(CC)C(=O)CCc2scnc2C)o1`, the “Percent Effect” value was -3.701%.

As for `COC(=O)c1cccc(CNC(=O)NCCC(F)(F)F)c1`, the “Percent Effect” value came out at -12.97%.

Regarding `O=C(c1cnc(C2CC2)s1)N1CCCCC1Cn1cccn1` (configuration not stated), the “Percent Effect” value is listed as 5.861%.

For `Cn1cc(-c2csc(N3CCSCC3)n2)cn1`, the “Percent Effect” value was -8.104%.

For the compound `COc1ccc(C(=O)C2CCCN(c3nccc(N)n3)C2)c(C)c1` (configuration not stated), the “Percent Effect” value is 21.82%.

Regarding `Cc1cnc(CN2CCOC(CN(C)c3cccnn3)C2)cn1` (configuration not stated), the “Percent Effect” value is given as 10.01%.

For the compound `Cc1nc(CC(=O)N2CCC(c3nn(C)c4ncccc34)CC2)cs1.Cl`, the “Percent Effect” value is listed as 92.52%.

`CC(c1nc(C2CC2)no1)N1CCN(Cc2cccc(F)c2F)CC1` (configuration not stated): the “Percent Effect” value stood at 13.59%.

For `CC(=O)N1CCN(CC2CCOc3ccccc3C2)CC1` (configuration not stated), the “Percent Effect” value is -15.11%.

Take `Cc1ccnn1CCC(=O)N(Cc1ccsc1)CC(C)C`: the “Percent Effect” value is recorded as 6.512%.

Take `CCC(=O)NCc1cc(C2CC2)n(C2CCCC2)n1`: the “Percent Effect” value is -1.631%.

As for `CN(Cc1cc2n(n1)CCCNC2)Cc1ccno1`, the “Percent Effect” value was -18.26%.

In the case of `Cc1noc([C@H]2C[C@@H]3CCN(CC4CCOCC4)C[C@H]3O2)n1.O=C(O)C(F)(F)F`, the “Percent Effect” value is 8.046%.

As to `Cc1nnc(CN(C)CC2CCCCC2)o1`, the “Percent Effect” value was 96.6%.

On to `N#Cc1cccc(S(=O)(=O)N(CC2CCC2)c2cn[nH]c2)c1`, for which the “Percent Effect” value is given as -4.525%.

As for `COCCn1cnnc1CN(C)c1nc(N)ncc1C`, the “Percent Effect” value is 15.34%.

Take `CCOc1ccc(NC(=O)c2cccc(OC)c2OC)cc1`: the “Percent Effect” value was determined as 0.2949%.

Take `CN(C)Cc1nn(C)c2c1CN(C(=O)Nc1ccc(F)cc1)C2`: the “Percent Effect” value was -7.35%.

Consider `CN(C)C(=O)C1CCN(Cn2ccc(-c3ccc(F)cc3)n2)CC1`, for which the “Percent Effect” value is -0.7457%.

For the compound `Cn1cc(N2CCC(NC(=O)c3ccccc3F)C2=O)cn1` (configuration not stated), the “Percent Effect” value was 1.627%.

For the compound `CN(C)C(=O)CNC(=O)c1nc2c(s1)CCCN2Cc1ccccc1`, the “Percent Effect” value is listed as -13.23%.

As to `CS(=O)(=O)NCC1CCCN(c2ccc(C#N)cn2)C1` (configuration not stated), the “Percent Effect” value was 7.798%.

Regarding `CCn1ncc2c1CCCC2NCc1csc(COC)n1` (configuration not stated), the “Percent Effect” value was 6.958%.

For `Cc1cccc(CN2C(=O)CCC23CCN(C(=O)N2CCCC2)CC3)n1.O=C(O)C(F)(F)F`, the “Percent Effect” value came to 96.5%.

Consider `COC1CCN(C(=O)c2ccccc2NCc2cccnc2)CC1`, for which the “Percent Effect” value was determined as 112.6%.

Turning to `CN(C)CC1(O)CCN(C(=O)Cc2ccc3c(c2)CCC3)C1` (configuration not stated), the “Percent Effect” value came out at 113.1%.

Regarding `Cc1nc(C)n(CC2CCCN(CC(=O)N3CCCC3)C2)n1` (configuration not stated), the “Percent Effect” value was found to be 118.1%.

Regarding `Cc1nn(C)c(N(C)C)c1CNC1CCc2c(F)cccc21.Cl` (configuration not stated), the “Percent Effect” value is on record as -3.746%.

Consider `CC(c1cccc(O)c1)N(C)S(N)(=O)=O` (configuration not stated), for which the “Percent Effect” value is listed as 16.66%.

`COc1cc(C)nc(N2CCN(C(=O)CCc3cccs3)CC2)n1`: the “Percent Effect” value is recorded as -2.18%.

`Cc1cccc(C(C(=O)N2CC(c3ccccn3)C2)N(C)C)c1` (configuration not stated): the “Percent Effect” value is -0.3127%.

In the case of `COc1ccc2c(c1)C(=O)CC1(CCN(Cc3ccc(F)cc3)CC1)O2`, the “Percent Effect” value was 107.4%.

Regarding `O=C(Cc1cnccn1)N1CCC(c2nccn2CC2CC2)CC1`, the “Percent Effect” value is -28.72%.

With `Cc1nc([C@H]2C[C@H]3CN(C(=O)c4cc(C)c(C)s4)CC[C@@H]3O2)no1`, the “Percent Effect” value worked out at 1.908%.

For the compound `O=S(=O)(NCCN1CC=CC1)c1ccc(Cl)cc1`, the “Percent Effect” value was -10.33%.

Consider `CCN(Cc1cnn(CC)c1)C(=O)Cn1c(=O)c(C)nc2ccccc21`, for which the “Percent Effect” value was -5.598%.

For `CC(C)C(=O)N1CC[C@H]2N(C)CC[C@@]2(C(=O)Nc2ccccc2)CC1`, the “Percent Effect” value turned out to be 108.6%.

`Cc1ccccc1CCNC(=O)C1CC(=O)N(CC(F)(F)F)C1` (configuration not stated): the “Percent Effect” value is recorded as 1.737%.

Take `c1nc2n(c1CN1CCOCC1)CCN(C1CCOC1)CC2` (configuration not stated): the “Percent Effect” value is recorded as -7.987%.

Take `Cc1c(F)cccc1S(=O)(=O)N(C)CC(C)O` (configuration not stated): the “Percent Effect” value is given as 10.31%.

For `CCOCC1CN(Cc2ccco2)Cc2nccn2C1.O=C(O)C(F)(F)F` (configuration not stated), the “Percent Effect” value was 99.94%.

Turning to `Cc1c[nH]nc1C1CCCCN1C(=O)Cn1cc(Cl)cn1` (configuration not stated), the “Percent Effect” value was -1.424%.

Regarding `CC(=O)N1CC(=O)N(c2ccccc2)CC12CCN(CC1CC1)C2.O=C(O)C(F)(F)F` (configuration not stated), the “Percent Effect” value is listed as -3.194%.

For the compound `Cc1nccc([C@H]2C[C@@H]3CCN(S(C)(=O)=O)C[C@H]3O2)n1`, the “Percent Effect” value was found to be 116.1%.

As to `Cc1oc(C(=O)O)cc1S(=O)(=O)Nc1ccc(Cl)c(F)c1`, the “Percent Effect” value was -4.199%.

Consider `O=C(O)CCc1nc2nccc(C(F)(F)F)n2n1`, for which the “Percent Effect” value was found to be 112.1%.

`Cc1cc(C)n(CC2CN(Cc3nc(-c4ccoc4)no3)CCO2)n1` (configuration not stated): the “Percent Effect” value worked out at 9.322%.

In the case of `CC(C)C(=O)NCc1ccc(N(C)C)cc1`, the “Percent Effect” value turned out to be 131.8%.

Consider `CC(=O)NCc1ccc(C(=O)N2CCCCC2Cn2cccn2)o1` (configuration not stated), for which the “Percent Effect” value is recorded as -0.4212%.

Regarding `CCOc1nnc(CN2CCOC(CNc3cccnn3)C2)s1` (configuration not stated), the “Percent Effect” value turned out to be -8.583%.
